A selection: hits, their analogues and other compounds. The true share with any hit is near 2.7%.
HIF-2a block: inhibitors of HIF-2a; 786-0 RCC cells HIF-2a reporter, luciferase luminescence, overnight; inhibition, % at 18.8 µM; 0.72% of 360,000 active; AID 624352;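 active means inhibition of the luminescence signal of 40% or more relative to plate controls, in a single-dose primary screen at 18.75 µM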
TRPM1 prom inh: inhibitors of MITF-driven TRPM1 promoter in melanoma cells; SK-MEL-5 TRPM1 promoter luciferase, 24 h; inhibition, % at 12.5 µM; AID 488899; 0.83% of 330,000 active;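 active means mean inhibition across replicates of 60% or more, whatever share of single replicates reaches that level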
CF NFkB block: cystic fibrosis NF-kB activation inhibition; KKLEB NF-kB-GFP reporter, PAF-induced, GFP fluorescence overnight; inhibition, % at 5 µM; 0.86% of 360,000 active; AID 588850;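 active means at least 50% inhibition at 5 µM, scaled per plate between neutral and stimulator controls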;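 further: PAF is a Pseudomonas aeruginosa culture filtrate used as stimulus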
Peg3 prom inh: inhibitors of Peg3 promoter; HeLa PEG-Prom luciferase reporter, luminescence, overnight; inhibition, % at 20 µM; 1.7% of 360,000 active; AID 588405;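 active means inhibition of at least 50% at 20 µM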
KKLEB cytotox: reduces viability of KKLEB cystic fibrosis airway cells. KKLEB CF airway cells viability, ATPlite luminescence, overnight; hits give low values; cells stimulated with P. aeruginosa culture filtrate. activity change (cytotoxicity), % at 5 µM. 0.36% of 360,000 active. AID 602141;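 active means corrected activity change at or below -50% at 5 µM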
Shn3 inh set2: inhibitors of Schnurri-3 3'UTR reporter in osteoblasts | Clone20 osteoblast Shn3 3'UTR firefly luciferase, 24 h | inhibition, % at 12.5 µM | 0.52% of 360,000 active | AID 588674;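 active means mean inhibition of at least 75% with every replicate also reaching 75%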
Mdm2 MdmX conf: Mdm2/MdmX (human) interaction inhibition, confirmed; inhibition, % at 8 µM; shares compounds with HIF-2a block; 99% of 740 active; SaOS-2 split-luciferase Mdm2/MdmX complementation, luminescence;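 active means mean inhibition of the luminescence signal across two replicates at or above 26 percent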
Target sequence (O15151 whole entry, looked up): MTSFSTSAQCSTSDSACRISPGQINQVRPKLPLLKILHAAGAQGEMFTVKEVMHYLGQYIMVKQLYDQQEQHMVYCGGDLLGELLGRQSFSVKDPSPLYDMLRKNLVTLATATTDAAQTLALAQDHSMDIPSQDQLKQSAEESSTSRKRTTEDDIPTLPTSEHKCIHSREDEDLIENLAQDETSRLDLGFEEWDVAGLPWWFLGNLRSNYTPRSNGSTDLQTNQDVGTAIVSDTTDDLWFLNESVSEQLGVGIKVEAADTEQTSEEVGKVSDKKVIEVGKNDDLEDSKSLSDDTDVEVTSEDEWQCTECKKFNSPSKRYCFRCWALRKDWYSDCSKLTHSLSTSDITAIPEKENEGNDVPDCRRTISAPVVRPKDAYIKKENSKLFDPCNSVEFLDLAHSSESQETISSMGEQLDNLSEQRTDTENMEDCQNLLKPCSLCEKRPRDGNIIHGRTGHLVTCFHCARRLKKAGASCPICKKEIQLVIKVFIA
Target sequence (Q00987 whole entry, looked up): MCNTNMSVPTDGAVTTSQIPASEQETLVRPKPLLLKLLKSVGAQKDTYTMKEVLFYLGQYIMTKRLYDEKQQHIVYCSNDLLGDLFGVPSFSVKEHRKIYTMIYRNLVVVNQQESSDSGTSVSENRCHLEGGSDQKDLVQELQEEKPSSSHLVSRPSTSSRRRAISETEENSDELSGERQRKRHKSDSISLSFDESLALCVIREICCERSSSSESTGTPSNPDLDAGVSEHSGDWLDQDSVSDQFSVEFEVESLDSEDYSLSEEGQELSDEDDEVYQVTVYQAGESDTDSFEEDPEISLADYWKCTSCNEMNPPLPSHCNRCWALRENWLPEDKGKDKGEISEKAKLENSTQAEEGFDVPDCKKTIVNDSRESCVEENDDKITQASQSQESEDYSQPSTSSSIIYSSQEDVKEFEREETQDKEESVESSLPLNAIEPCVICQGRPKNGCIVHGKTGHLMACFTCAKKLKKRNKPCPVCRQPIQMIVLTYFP
HIF-2a inh conf: confirmation of HIF-2a inhibitors; 786-0 RCC cells, HIF-2a luciferase reporter luminescence, overnight; inhibition, % at 18.8 µM; AID 651580; 56% of 1,800 active; shares compounds with HIF-2a block;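 active means mean inhibition across four replicates of at least 40 percent at the single tested concentration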
HIF-1a cs: HIF-1a inhibition counter-screen for HIF-2a hits | shares compounds with HIF-2a block | MiaPaCa-2 HIF-1a luciferase reporter, desferoxamine, overnight | inhibition, % at 18.8 µM | 72% of 1,800 active | AID 651589;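 active means mean inhibition of the reporter signal across four replicates at the single tested dose of 50% or more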
Hits are given with their value; 0 = inactive; - = no result given; ! = not active in a repeat.

SMILES | HIF-2a block | TRPM1 prom inh | CF NFkB block | Peg3 prom inh | KKLEB cytotox | Shn3 inh set2 | HIF-2a inh conf | HIF-1a cs | others
COC(=O)c1ccccc1NC(=O)CSc1nc(Nc2ccccc2)nc(N2CCOCC2)n1 | 41 | 0 | 0 | 0 | 0 | 0 | 0 | 70
Cc1ccccc1-c1cc2nc(NCc3ccc(N(C)C)cc3)n(C)c(=O)c2s1 | 0 | - | 0 | 0 | 0 | 0 | - | -
Cc1ccc(CNC(=O)c2cc3c(=O)n4ccccc4nc3n(Cc3ccco3)c2=N)cc1 | 0 | 0 | 0 | 0 | 0 | 0 | - | -
Cc1sc(NC(=O)c2ccco2)c(C(c2cccnc2)N2CCC(C)CC2)c1C (stereo unspecified) | 0 | 0 | 0 | 0 | 0 | 0 | - | -
CCc1ccc(/C=C/c2c([N+](=O)[O-])c(=O)n(C)c(=O)n2C)cc1 | 46.2 | 0 | 0 | 0 | 0 | 0 | 0 | 0
COc1cc(OCc2ccccc2)c(C(=O)/C=C/c2ccc3c(c2)OCO3)c(OC)c1OC | 52 | 0 | 0 | 0 | 0 | 0 | 40 | 53
C[C@@H]1CCCCO[C@H](CN(C)C(=O)Cc2ccccc2)[C@H](C)CN([C@@H](C)CO)C(=O)c2cc(NC(=O)Nc3ccc(F)cc3)ccc2O1 | 0 | - | 0 | 0 | 0 | 0 | - | -
CC(C)NC1(C#N)CCN(Cc2ccccc2)CC1 | 0 | 0 | 0 | 0 | 0 | 0 | - | -
CCOC(=O)C1CCN(C(=O)c2ccc(OCC(=O)Nc3cccc(C(F)(F)F)c3)cc2)CC1 | 0 | 0 | 0 | 0 | 0 | 0 | - | -
CC(C)N1CCC(C)(C(=O)Nc2ccccc2Oc2ccccc2)C1 (stereo unspecified) | 0 | - | 0 | 0 | 0 | 0 | - | -
S=C(NCc1ccccc1)C(=S)NCc1ccccc1 | 0 | 0 | 0 | 0 | 0 | 0 | - | -
O=[N+]([O-])c1ccc(O)c(-c2nc(-c3ccccc3)c(-c3cccs3)[nH]2)c1 | 0 | 0 | 62 | 0 | -60 | 0 | - | - | Mdm2 MdmX conf=95
CC(CN1CCOCC1)OC(=O)c1ccc(Br)cc1 (stereo unspecified) | 0 | 0 | 0 | 0 | 0 | 0 | - | -
CC(C)NC(=O)C1(C)CN(S(C)(=O)=O)CC(=O)N1C1CC1 (stereo unspecified) | 0 | - | - | - | - | - | - | -
CCC(c1nnnn1-c1ccc2c(c1)OCCO2)N1CCN(c2cccc(C)c2C)CC1 (stereo unspecified) | 0 | - | - | - | - | - | - | -
O=C1NC[C@H](CCCCN2C[C@H](Cc3ccc(O)cc3)N(CCC3CCCCC3)C(=O)C2=O)N(CCC2CCCCC2)C1=O | 0 | - | - | - | - | - | - | -
COCCN1CCn2c(nc3cc([N+](=O)[O-])ccc32)C1 | 68.7 | 0 | 0 | 0 | 0 | 0 | 0 | 0
O=[N+]([O-])c1cc(-c2ncccn2)c([N+](=O)[O-])s1 | 91.2 | - | 0 | 104.5 | 0 | 0 | 40.1 | 51.8
COc1ccc(CN2CCC2(C)C(=O)NCc2ccc3c(c2)OCO3)c2ccccc12 (stereo unspecified) | 0 | - | 0 | 0 | 0 | 0 | - | -
O=C(CSc1nnc(-c2ccccc2)o1)Nc1ccccc1F | 49.0 | - | 0 | 0 | 0 | 0 | 66.4 | 60.8
Cc1ccnc(N/C=C(/NC(=O)c2ccccc2)C(=O)N/N=C\c2ccc(F)cc2)n1 | 66 | 0 | 0 | 0 | 0 | 94 | 69 | 88
CC1=C(C(=O)OCc2ccc3c(c2)OCO3)C(c2ccccc2OCc2ccccc2)NC(=O)N1 (stereo unspecified) | 0 | 0 | 0 | 0 | 0 | 0 | - | -
Cc1ccc(NC(=O)c2cc3ccccc3oc2=O)cc1S(=O)(=O)N(C)C | 81 | 76 | 0 | 77 | 0 | 0 | 88 | 88
CN(C(=O)c1cccc(NC(=O)Cc2ccc(NC(=O)C3CCN(C(=O)c4ccccc4)CC3)cc2)c1)C1CCCCC1 | 0 | 0 | 0 | 0 | 0 | 0 | - | -
CCOC(=O)c1c(NC(=O)c2c(-c3ccccc3)noc2C)sc(C)c1-c1ccccc1 | 0 | 0 | 0 | 0 | 0 | 0 | - | - | Mdm2 MdmX conf=102
SMILES | HIF-2a block | TRPM1 prom inh | CF NFkB block | Peg3 prom inh | KKLEB cytotox | Shn3 inh set2 | HIF-2a inh conf | HIF-1a cs | others
CCC(C)(C)c1ccc(OCCCC[n+]2cccc(C)c2C)c(C(C)(C)CC)c1 | 88 | 71 | 0 | 107 | 0 | - | 77 | 107 | Mdm2 MdmX conf=103
COc1cc(C(Nc2ccccn2)c2ccc3ccc(C)nc3c2O)cc(OC)c1O (stereo unspecified) | 94 | 0 | 74 | 102 | 0 | 0 | - | - | Mdm2 MdmX conf=102
CC(=O)Nc1ccc(NC(=O)c2oc3cc(C)c(C)cc3c2C)cc1 | 52 | 0 | 0 | 0 | 0 | 0 | 74 | 0
COC(=O)c1ccc(NC(=O)c2nc(S(=O)(=O)Cc3cccc(C)c3)ncc2Cl)cc1 | 92 | 94 | 85 | 99 | -101 | 95 | 75 | 94 | Mdm2 MdmX conf=103
CCN1CCN(Cc2ccc(NC(=O)c3cc(NC(=O)c4cncc(-c5ccc(C#N)cc5)c4)cc(OC)c3)cc2C(F)(F)F)CC1 | 88.5! | 96.9 | 56.6! | 106.1 | -73.0! | 97.8 | 0 | 97.9
CC(C)c1nnc(NC(=O)c2nc(S(=O)(=O)Cc3ccccc3)ncc2Cl)s1 | 92 | 83 | 100 | 105 | -87 | 94 | - | - | Mdm2 MdmX conf=102
C[C@]12C=CC(=O)C=C1CCC1C2CC[C@@]2(C)C1CCC21OCCO1 (stereo partly specified) | 0 | 0 | 0 | 0 | 0 | 0 | - | -
O=C(Nc1ccc(Cl)cc1Cl)c1cccc(N2C(=O)C=CC2=O)c1 | 44 | 0 | 0 | 108 | 0 | 0 | 80 | 0
Cc1cccc(C)c1NC(=O)C1c2ccccc2OCC(=O)N1Cc1cccnc1 (stereo unspecified) | 0 | - | - | - | - | - | - | -
COc1ccc(Cn2cc(CN3CC(N4CCN(CCN(C)C)CC4)CS3(=O)=O)nn2)cc1 (stereo unspecified) | 0 | - | - | - | - | - | - | -
CCOC(=O)C1CCN(C(=O)Nc2ccc3snnc3c2)CC1 | 51.6 | 0 | 0 | 0 | 0 | 0 | 49.9 | 0
COc1ccc(C2C(Oc3ccccc3)C(=O)N2c2cc(C)ccc2C)cc1OC (stereo unspecified) | 0 | 0 | 0 | 0 | 0 | 0 | - | -
COc1cccc(CNC(=O)[C@@H]2CCCN2C(=O)[C@H]2CCCCN2C(=O)c2ccccc2)c1 | 0 | - | - | - | - | - | - | -
CCC(C)N(CC(=O)Nc1cccc(C)c1C)C(=O)CCl (stereo unspecified) | 51.0 | 0 | 0 | 0 | 0 | 0 | 45.9 | 53.5 | Mdm2 MdmX conf=102.7
COc1cc(/C=C2\CC/C(=C\c3cc(OC)c(OC)c(OC)c3)C2=O)cc(OC)c1OC | 0 | 0 | 0 | 0 | 0 | 0 | - | -
Cc1ccc(S(=O)(=O)N2CCN(C(=O)CCc3nc4ccccc4c(=O)[nH]3)CC2)c(C)c1 | 0 | 0 | 0 | 0 | 0 | 0 | - | -
CN(C)CCCNC(=O)C[C@H]1C[C@H](C(=O)N2CCCCC2)[C@@]2(C)c3[nH]c4ccc(Cl)cc4c3CCN2C1=O | 0 | 0 | 0 | 0 | 0 | 0 | - | -
COc1cc2c(C(=O)N3CCN(C)CC3)c(C)n(-c3ccccc3)c2cc1Br | 0 | 0 | 0 | 0 | 0 | 0 | - | -
Cc1ccc(/C=C2\SC(=S)N(CCCC(=O)Nc3ccc(O)cc3)C2=O)cc1 | 80 | 0 | 0 | 0 | 0 | 0 | - | - | Mdm2 MdmX conf=57
O=C(c1ccc(S(=O)(=O)N2CCCCC2)cc1)N1CCN(c2ccccc2)CC1 | 0 | 0 | 0 | 0 | 0 | 0 | - | -
